The record followed here is the supplement of paper PMC9135407.

Structures are written as SMILES. Where “and” joins values, the source holds several entries; their conditions need not be identical. Identical values can stand only once. Counter-ions that a name gives are not always drawn. Screen size: about 5,800 compounds; about 620 (11%) showed activity. This excerpt belongs to a sample that is enriched for actives. Unmarked numbers belong to inactive results.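 The calls were made as follows: active = score above a cut-off or among the top three wells of a plate; in these data no inactive exceeds 0.85.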

In this assay the test system is primary human hepatic stellate cells (donor 1). Kind of assay: scaled lipid accumulation score (0 = DMSO-like, 1 = nortriptyline-like); higher = stronger HSC inactivation (lipid re-accumulation), active = hit call of the paper. The conditions noted are these: 48 h.
[1] abbreviates: library stock concentration: 10 mM.
The mark [2] stands for this setting: library stock concentration: 80 uM.
Setting [3] is: library stock concentration: 400 uM.
Setting [4] is: library stock concentration: 2 mM.
The mark [5] stands for this setting: library stock concentration: 3.33 mM.
Setting [6] is: library stock concentration: 1 mM.

For the molecule `O=C1NCN(c2ccccc2)C12CCN(CCCC(c1ccc(F)cc1)c1ccc(F)cc1)CC2` [Fluspirilene], under setting [1], the “scaled lipid accumulation score” value is 1.02 (active). In the case of `CCNC(=O)N1CCN(CCCC(c2ccc(F)cc2)c2ccc(F)cc2)CC1` [Amperozide hydrochloride], the “scaled lipid accumulation score” value under setting [1] was 0.661.

Regarding `O=C1NCN(c2ccccc2)C12CCN(CCCC(c1ccc(F)cc1)c1ccc(F)cc1)CC2` [Fluspirilen], the “scaled lipid accumulation score” value was ≤ 0. As to `O=C(Nc1ccc(C(F)(F)F)cn1)N1CCN(c2ncccc2C(F)(F)F)CC1`, the “scaled lipid accumulation score” value under setting [1] is 0.012. On to `CCCC[C@@H](C)/C=C(C)/C=C(\C)C(=O)NC1=C[C@@](O)(/C=C/C=C/C=C/C(=O)NC2=C(O)CCC2=O)[C@@H]2O[C@@H]2C1=O` [Manumycin A], for which the “scaled lipid accumulation score” value (library stock concentration: 9.1 mM) is 0.793. Regarding `C=CC(=O)Nc1cc2c(Nc3ccc(F)c(Cl)c3)ncnc2cc1OCCCN1CCOCC1` [listing 1 of 2 here], the “scaled lipid accumulation score” value reads like this: under setting [2], 0.045; under setting [3], ≤ -0.009 and ≤ -0.005; under setting [4], 0.07 and ≤ -0.005; under setting [1], 0.314.

Turning to `COc1cc2ncnc(Nc3ccc(F)c(Cl)c3)c2cc1OCCCN1CCOCC1` [Gefitinib (ZD1839, Iressa) (0.4 mM)], the “scaled lipid accumulation score” value under setting [3] is 0.081. For the molecule `COc1cc2ncnc(Nc3ccc(F)c(Cl)c3)c2cc1OCCCN1CCOCC1` [Gefitinib (ZD1839, Iressa) (10 mM)], the “scaled lipid accumulation score” value under setting [1] was 0.94 (active). With `COc1cc2ncnc(Nc3ccc(F)c(Cl)c3)c2cc1OCCCN1CCOCC1`, the “scaled lipid accumulation score” value by setting is: under setting [2], ≤ -0.003; under setting [3], ≤ -0.009; under setting [4], 0.19; under setting [1], 0.65. In the case of `COc1cc2ncnc(Nc3ccc(F)c(Cl)c3)c2cc1OCCCN1CCOCC1` [Gefitinib (ZD1839)] [listing 1 of 2 here], the “scaled lipid accumulation score” value under setting [5] was 0.43. With `C=CC(=O)Nc1ccc2ncnc(Nc3cccc(Br)c3)c2c1`, the “scaled lipid accumulation score” value was 0.014 under setting [5] and 0.802 under setting [1].

As to `COc1cc2ncnc(Nc3ccc(F)c(Cl)c3)c2cc1OCCCN1CCOCC1` [Gefitinib (ZD1839, Iressa) (2 mM)], under setting [4], the “scaled lipid accumulation score” value is 0.864 (active). In the case of `COc1cc2ncnc(Nc3ccc(F)c(Cl)c3)c2cc1OCCCN1CCOCC1` [Gefitinib (ZD1839)] [listing 2 of 2 here], the “scaled lipid accumulation score” value under setting [1] is 1.05 (active). `C=CC(=O)Nc1cc2c(Nc3ccc(F)c(Cl)c3)ncnc2cc1C#CC(C)(C)N1CCN(C)CC1`: the “scaled lipid accumulation score” value under setting [3] is 0.879 (active). With `COc1cc2ncnc(Nc3ccc(F)c(Cl)c3)c2cc1OCCCN1CCOCC1` [Gefitinib], where the note is “library stock concentration: 4.5 mM”, the “scaled lipid accumulation score” value is 0.19. Turning to `C=CC(=O)Nc1cc2c(Nc3ccc(F)c(Cl)c3)ncnc2cc1OCCCN1CCOCC1` [listing 2 of 2 here], the “scaled lipid accumulation score” value under setting [1] was 0.983 (active). Same read-out and setting: for `CC(=O)OCC(=O)[C@@]1(O)[C@H](OC(C)=O)C[C@H]2[C@@H]3CCC4=CC(=O)C=C[C@]4(C)[C@@]3(F)[C@@H](O)C[C@@]21C` [Triamcinolone diacetate] the value was ≤ 0. In the case of `COc1ncc(-c2ccc3nccc(-c4ccnnc4)c3c2)cc1NS(=O)(=O)c1ccc(F)cc1F`, the “scaled lipid accumulation score” value under setting [2] was ≤ -0.009; the “scaled lipid accumulation score” value under setting [3] was ≤ -0.009; the “scaled lipid accumulation score” value under setting [4] was ≤ -0.009; the “scaled lipid accumulation score” value under setting [5] is 0.066; the “scaled lipid accumulation score” value under setting [1] is 0.479 and 0.24. For the molecule `O=C(Nc1ccccc1)C12CC1C(=NO)c1ccccc1O2` (configuration not stated), the “scaled lipid accumulation score” value under setting [1] was ≤ -0.006. As for `Clc1cccc(Nc2nnc(-c3ccccc3)c3ccccc23)c1`, the “scaled lipid accumulation score” value is 0.162 under setting [1] and 0.258 (library stock concentration: 15.1 mM). `CCCCCCCCCC(=O)N[C@H](CN1CCOCC1)[C@H](O)c1ccccc1` (racemic) [DL-threo-PDMP (hydrochloride)]: the “scaled lipid accumulation score” value under setting [6] is 0.001. `CCCn1c(=O)c(C)cn2nc(N)nc12`: the “scaled lipid accumulation score” value under setting [1] is ≤ 0 and 0.03. On to `C=C1CC[C@@H]2[C@](C)(CO)[C@H](O)CC[C@@]2(C)[C@@H]1C/C=C1/C(=O)OC[C@H]1O` [Andrographolide], for which the “scaled lipid accumulation score” value is 0.094 under setting [5] and 0.785 under setting [1]. As for `C[C@@H]1C[C@H]2[C@@H]3C[C@H](F)C4=CC(=O)C(Cl)=C[C@]4(C)[C@@]3(F)[C@@H](O)C[C@]2(C)[C@@]1(O)C(=O)CO`, under setting [1], the “scaled lipid accumulation score” value is ≤ 0. As to `CC1(C)S[C@@H]2[C@H](NC(=O)[C@H](N)c3ccc(O)cc3)C(=O)N2[C@H]1C(=O)O` [Amoxicillin], the “scaled lipid accumulation score” value was 0.056. Further, the “scaled lipid accumulation score” value under setting [5] is ≤ 0. Under setting [1], the “scaled lipid accumulation score” value was 0.044 and ≤ 0. On to `CC1(C)S[C@@H]2[C@H](NC(=O)[C@H](N)c3ccc(O)cc3)C(=O)N2[C@H]1C(=O)O` [Amoxicillin Sodium], for which the “scaled lipid accumulation score” value is, setting by setting: under setting [5], ≤ 0; under setting [1], ≤ 0. As for `CC1(C)S[C@@H]2[C@H](NC(=O)[C@H](N)c3ccc(O)cc3)C(=O)N2[C@H]1C(=O)O`, the “scaled lipid accumulation score” value under setting [1] is 0.145. For `O=C(CCC/C=C\C[C@@H]1C(/C=C/[C@@H](O)COc2cccc(C(F)(F)F)c2)[C@H](O)C[C@@H]1O)NC(CO)CO` (some centres not stated) [Fluprostenol serinol amide], the “scaled lipid accumulation score” value under setting [6] is ≤ 0. For the molecule `c1ccc(C2CN3CCSC3=N2)cc1` (single isomer, unassigned; (-)) [(-)-Tetramisole hydrochloride], under setting [1], the “scaled lipid accumulation score” value is ≤ -0.055. Turning to `CCCCC(C)(O)C/C=C/[C@H]1[C@H](O)CC(=O)[C@@H]1CCCCCCC(=O)OC` (some centres not stated) [Misoprostol], the “scaled lipid accumulation score” value is ≤ 0 under setting [6] and ≤ 0 (library stock concentration: 5.2 mM).

Regarding `CCCCC[C@H](O)/C=C/[C@@H]1[C@@H](CCCCCCC(=O)O)[C@H](O)C[C@@H]1O` [11.beta.-Prostaglandin F1.beta.], the “scaled lipid accumulation score” value under setting [6] was ≤ 0.

`COc1cc2ncnc(Nc3ccc(F)c(Cl)c3)c2cc1OCCCN1CCOCC1` [Iressa]: the “scaled lipid accumulation score” value under setting [1] was 0.9 (active). Regarding `CC(C)[C@H](O)C(=O)O` [(S)-(+)-2-hydroxy-3-Methylbutyric Acid], the “scaled lipid accumulation score” value under setting [6] was ≤ 0. Regarding `Cc1cc(C)c(/C=C2\C(=O)Nc3ccccc32)[nH]1` [Semaxanib (SU5416)], the “scaled lipid accumulation score” value runs as follows: under setting [5], ≤ 0; under setting [1], 0.145. With `Cc1cc(C)c(/C=C2\C(=O)Nc3ccccc32)[nH]1` [VEGF Receptor 2 Kinase Inhibitor III], under setting [5], the “scaled lipid accumulation score” value is ≤ 0. Regarding `Cc1cc(C)c(/C=C2\C(=O)Nc3ccccc32)[nH]1`, the “scaled lipid accumulation score” value reads like this: under setting [6], ≤ 0; under setting [1], ≤ 0 and 0.011.

For `CN(C)c1ccc(/C=C2/C(=O)Nc3ccccc32)cc1`, the “scaled lipid accumulation score” value by setting is: under setting [1], ≤ 0 and 0.041; (library stock concentration: 18.9 mM) 0.01.
